PubChem BioAssay (EPA / NIEHS)
Inconclusive results are not listed. Active and inactive are the calls of the source. Rule for the calls, unless noted: active = hit-call score of the fitted dose curve at least 0.9, where 1 is the maximum; inactive = score below 0.9.

Key:
[1] = biological target: Bile acid receptor (Homo sapiens) (UniProt Q96RI1); assay: ATG_FXR_TRANS: Attagene TRANS-FACTORIAL HepG2 Assay for Farnesoid X Receptor (FXR) (AID 2282979; active = hit-call score of the fitted dose curve at least 0.9, where 1 is the maximum;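 note: hits raise reporter mRNA above DMSO so AC50 marks FXR activation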); conditions: HepG2 Attagene TRANS FXR-GAL4 reporter transcription
Chain of Bile acid receptor (Homo sapiens) (Q96RI1 whole entry, looked up, the tested form may be a part): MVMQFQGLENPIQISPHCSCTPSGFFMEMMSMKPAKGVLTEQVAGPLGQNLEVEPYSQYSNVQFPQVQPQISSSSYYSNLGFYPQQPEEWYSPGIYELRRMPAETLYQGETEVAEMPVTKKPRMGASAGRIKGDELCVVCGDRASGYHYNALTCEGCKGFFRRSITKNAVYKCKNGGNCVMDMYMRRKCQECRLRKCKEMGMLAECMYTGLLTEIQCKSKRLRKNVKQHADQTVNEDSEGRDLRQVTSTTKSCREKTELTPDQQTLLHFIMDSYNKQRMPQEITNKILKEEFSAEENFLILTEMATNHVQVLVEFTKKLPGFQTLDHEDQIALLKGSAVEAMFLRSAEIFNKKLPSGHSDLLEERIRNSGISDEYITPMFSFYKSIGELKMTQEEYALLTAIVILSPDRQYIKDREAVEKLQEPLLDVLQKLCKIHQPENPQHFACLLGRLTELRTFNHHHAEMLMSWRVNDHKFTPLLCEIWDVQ
Outline: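 Transient transfection of HepG2 with multiplexed GAL4-UAS reporter units; exogenous FXR-GAL4 chimera. Dose 24 h → TriZol RNA → oligo(dT) RT → PCR, 6-FAM primer extension, HpaI cut → CE. Gain vs DMSO.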

[2] = biological target: Peroxisome proliferator-activated receptor gamma (Homo sapiens) (UniProt P37231); assay: OT_PPARg_PPARgSRC1_0480: Odyssey Thera (OT) 8-hour Protein-Complementation Assay for Peroxisome Proliferator-activated Receptor Gamma / SRC-1 Co-activator (AID 2283387; active = hit-call score of the fitted dose curve at least 0.9, where 1 is the maximum;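 note: nuclear to cytoplasmic split Venus YFP fluorescence ratio reporting PPARg SRC-1 interaction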)
Chain of Peroxisome proliferator-activated receptor gamma (Homo sapiens) (P37231 whole entry, looked up, the tested form may be a part): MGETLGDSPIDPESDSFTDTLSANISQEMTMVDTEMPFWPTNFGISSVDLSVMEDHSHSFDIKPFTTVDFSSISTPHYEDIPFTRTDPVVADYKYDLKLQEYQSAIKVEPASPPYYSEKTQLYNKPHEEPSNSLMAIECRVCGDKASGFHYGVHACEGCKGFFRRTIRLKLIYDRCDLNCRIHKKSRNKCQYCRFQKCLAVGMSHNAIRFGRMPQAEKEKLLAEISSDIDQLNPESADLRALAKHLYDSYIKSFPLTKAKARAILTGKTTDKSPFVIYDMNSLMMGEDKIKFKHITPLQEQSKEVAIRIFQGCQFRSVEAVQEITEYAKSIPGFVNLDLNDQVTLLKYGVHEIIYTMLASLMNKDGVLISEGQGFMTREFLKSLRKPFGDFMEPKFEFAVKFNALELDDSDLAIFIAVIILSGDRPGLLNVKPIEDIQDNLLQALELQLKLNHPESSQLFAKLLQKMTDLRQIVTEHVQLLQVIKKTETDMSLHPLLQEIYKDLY
Outline: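 HEK293T transiently transfected with PPARg and SRC-1 fused to Venus YFP fragments, compounds 8 h at 37C. Fixed, Draq5-stained cells imaged; nuclear/cytoplasmic 488 nm fluorescence ratio over at least 350 cells per image; gain fitted versus DMSO.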

[3] = biological target: Peroxisome proliferator-activated receptor gamma (Homo sapiens) (UniProt P37231); assay: OT_PPARg_PPARgSRC1_1440: Odyssey Thera (OT) 24-hour Protein-Complementation Assay for Peroxisome Proliferator-activated Receptor Gamma/ SRC-1 Co-activator (AID 2283388; active = hit-call score of the fitted dose curve at least 0.9, where 1 is the maximum)
Outline: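 Protein-fragment complementation between PPARg and coactivator SRC-1 was measured by fluorescence imaging in transiently transfected HEK293T cells after 24 h treatment. Signal was quantified as N/C ratio in the 488 nm channel, with DMSO as negative control.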

[4] = ATG_ERE_CIS: Attagene CIS-FACTORIAL HepG2 Assay for Estrogen Response Element (ERE) (AID 2282940); conditions: HepG2 ERE cis-reporter, Attagene RNA transcript; actives raise or lower the signal
Outline: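 HepG2 cells transiently transfected with multiplexed cis-element reporter units, measuring endogenous transcription factor activity; ERE reporter mRNA quantified after 24 h exposure by RT-PCR, fluorescent labelling, HpaI digestion and capillary electrophoresis. Bidirectional change versus DMSO.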

[5] = read-out: Low-density lipoprotein receptor (LDLR), LDLR (gene 3949); assay: BSK_CASM3C_LDLR: BioMAP Diversity Plus: CASM3C Assay for Low-density lipoprotein receptor (LDLR) Biomarker Activity (AID 2283045); conditions: primary human coronary artery smooth muscle cells; actives raise or lower the signal;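 note: LDLR protein level on the cell surface quantified by ELISA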
[6] = read-out: E-selectin (Homo sapiens) (UniProt P16581); assay: BSK_LPS_Eselectin: BioMAP Diversity Plus: LPS Assay for Eselectin Biomarker Activity (AID 2283077); conditions: primary human HUVEC with PBMC; actives raise or lower the signal
Outline: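 Primary human vascular co-culture (endothelium plus PBMC) was dosed with chemical, then E-selectin quantified by ELISA at 24 h. Endpoint values derive from bidirectional curve fitting relative to DMSO.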

[7] = read-out: Macrophage colony-stimulating factor (MCSF), CSF1 (gene 1435); assay: BSK_LPS_MCSF: BioMAP Diversity Plus: LPS Assay for Macrophage colony-stimulating factor (MCSF) Biomarker Activity (AID 2283083); conditions: primary human HUVEC with PBMC; actives raise or lower the signal
Outline: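 ELISA readout of M-CSF after 24 h compound exposure in a human endothelial/PBMC co-culture. Activity, in either direction, is fitted relative to DMSO vehicle.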

[8] = read-out: Tissue Factor, F3 (gene 2152); assay: BSK_LPS_TissueFactor: BioMAP Diversity Plus: LPS Assay for Tissue Factor Biomarker Activity (AID 2283084); conditions: primary human HUVEC with PBMC; actives raise or lower the signal
Outline: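 ELISA signal for cell-surface Tissue Factor (CD142) was read 24 h after compound dosing of an LPS-stimulated human endothelial–PBMC primary co-culture. Gain or loss of signal was scored relative to DMSO.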

[9] = read-out: Tumor necrosis factor (Homo sapiens) (UniProt P01375); assay: BSK_LPS_TNFa: BioMAP Diversity Plus: LPS Assay for Tumour Necrosis Factor alpha (TNFa) Biomarker Activity (AID 2283085); conditions: primary human HUVEC with PBMC; actives raise or lower the signal
Outline: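 Primary human vascular co-culture of HUVEC and PBMC; TNFa ELISA 24 h after treatment, analysed as increase or decrease relative to DMSO control.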

[10] = read-out: Vascular cell adhesion molecule 1 (VCAM1), VCAM1 (gene 7412); assay: BSK_LPS_VCAM1: BioMAP Diversity Plus: LPS Assay for Vascular cell adhesion molecule 1 (VCAM1) Biomarker Activity (AID 2283086); conditions: primary human HUVEC with PBMC; actives raise or lower the signal
Outline: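 Primary human vascular co-culture (umbilical vein endothelium plus PBMC) stimulated with LPS received chemical; 24 h later VCAM-1 was read by ELISA. Overt cytotoxicity was assessed by sulforhodamine B staining of parallel cultures at the same time point.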

CD40, CD40 (gene 958) = assay: BSK_SAg_CD40: BioMAP Diversity Plus: SAg Assay for CD40 Biomarker Activity (AID 2283088); conditions: primary human HUVEC with PBMC; actives raise or lower the signal
Outline: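 Compounds were dosed onto a human primary endothelial–PBMC co-culture, and after 24 h CD40 was quantified by ELISA using a fluorescence signal. Activity in either direction was fitted relative to DMSO.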

[11] = read-out: Monocyte Chemoattractant Protein-1 (MCP1), CCL2 (gene 6347); assay: BSK_SAg_MCP1: BioMAP Diversity Plus: SAg Assay for Monocyte Chemoattractant Protein-1 (MCP1) Biomarker Activity (AID 2283090); conditions: primary human HUVEC with PBMC; actives raise or lower the signal
Outline: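 MCP-1 levels in the endothelial–PBMC SAg co-culture were quantified by ELISA at 24 h post-dosing; both increases and decreases versus DMSO scored. Cytotoxicity monitored by SRB total protein in parallel cultures.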

[12] = read-out: Monokine induced gamma interferon (MIG), CXCL9 (gene 4283); assay: BSK_SAg_MIG: BioMAP Diversity Plus: SAg Assay for Monokine induced gamma interferon (MIG) Biomarker Activity (AID 2283092); conditions: primary human HUVEC with PBMC; actives raise or lower the signal
Outline: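 HUVEC plus human PBMC co-culture, chemicals dosed and MIG (CXCL9) quantified by ELISA at 24 h. Bidirectional curve fitting against DMSO as negative control and baseline, so both gain and loss of signal count as activity.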

[13] = read-out: Interleukin-8 (IL8), CXCL8 (gene 3576); assay: BSK_SAg_IL8: BioMAP Diversity Plus: SAg Assay for Interleukin-8 (IL8) Biomarker Activity (AID 2283094); conditions: primary human HUVEC with PBMC; actives raise or lower the signal
Outline: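 In this co-culture of human umbilical vein endothelium with peripheral blood mononuclear cells, IL-8 is assayed by ELISA at 24 h. DMSO serves as baseline for bidirectional curve fitting.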

[14] = BSK_SAg_Proliferation: Cell Proliferation Assessment in the BioMAP Diversity Plus: SAg Assay (AID 2283095); conditions: primary human HUVEC with PBMC;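 note: relative cell number as total protein by SRB absorbance in sub-confluent culture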
Outline: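 Readout is SRB-stained protein (560 nm) in a primary human HUVEC and PBMC co-culture; sub-confluent cultures are read at 96 h. Activity is fitted bidirectionally using DMSO as baseline.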

[15] = BSK_SAg_SRB: Viability Assessment in the BioMAP Diversity Plus: SAg Assay (AID 2283096); conditions: primary human HUVEC with PBMC;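 note: cells read one day after compound addition; hits may be either gain or loss of signal compared with DMSO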
Outline: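 Total protein by sulforhodamine B staining, 24 h after dosing, in HUVEC–PBMC co-culture; DMSO-referenced bidirectional fitting.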

[16] = read-out: Vascular endothelial growth factor receptor 2 (Homo sapiens) (UniProt P35968); assay: BSK_4H_VEGFRII: BioMAP Diversity Plus: 4H Assay for Vascular endothelial growth factor receptor 2 (VEGFR2) Biomarker Activity (AID 2283031); conditions: primary human endothelial cells (HUVEC); actives raise or lower the signal
Outline: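 ELISA read-out of VEGFRII in primary human umbilical vein endothelium, taken 24 h after chemical treatment. Responses are expressed relative to DMSO, with bidirectional fitting.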

[17] = read-out: Transforming growth factor beta 1 (TGFb1), TGFB1 (gene 7040); assay: BSK_BE3C_TGFb1: BioMAP Diversity Plus: BE3C Assay for Transforming growth factor beta 1 (TGFb1) Biomarker Activity (AID 2283036;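 note: TGF-b1 protein level measured by ELISA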); conditions: primary human bronchial epithelial cells; actives raise or lower the signal
Outline: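 In this human primary bronchial epithelial system, an ELISA quantified TGF-b1 one day after dosing. Endpoint changes in either direction were fitted relative to DMSO.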

[18] = read-out: C-C motif chemokine 2 (Homo sapiens) (UniProt P13500); assay: BSK_KF3CT_MCP1: BioMAP Diversity Plus: KF3CT Assay for Monocyte Chemoattractant Protein 1 (MCP1/CCL2) Biomarker Activity (AID 2283073); conditions: primary human keratinocytes with fibroblasts; actives raise or lower the signal
Outline: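 ELISA readout of MCP-1 after 24 h chemical dosing of a human skin primary co-culture of keratinocytes and foreskin fibroblasts. Activity was fitted in both directions against DMSO.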

Measured: AC50

Chain of Tumor necrosis factor (Homo sapiens) (P01375 whole entry, looked up): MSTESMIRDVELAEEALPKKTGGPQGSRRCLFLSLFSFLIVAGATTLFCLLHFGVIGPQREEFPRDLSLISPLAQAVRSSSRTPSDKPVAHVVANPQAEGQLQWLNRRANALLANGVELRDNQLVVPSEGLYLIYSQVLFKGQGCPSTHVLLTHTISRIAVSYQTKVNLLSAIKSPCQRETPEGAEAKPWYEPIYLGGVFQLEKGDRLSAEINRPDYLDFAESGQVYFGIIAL
Chain of E-selectin (Homo sapiens) (P16581 whole entry, looked up): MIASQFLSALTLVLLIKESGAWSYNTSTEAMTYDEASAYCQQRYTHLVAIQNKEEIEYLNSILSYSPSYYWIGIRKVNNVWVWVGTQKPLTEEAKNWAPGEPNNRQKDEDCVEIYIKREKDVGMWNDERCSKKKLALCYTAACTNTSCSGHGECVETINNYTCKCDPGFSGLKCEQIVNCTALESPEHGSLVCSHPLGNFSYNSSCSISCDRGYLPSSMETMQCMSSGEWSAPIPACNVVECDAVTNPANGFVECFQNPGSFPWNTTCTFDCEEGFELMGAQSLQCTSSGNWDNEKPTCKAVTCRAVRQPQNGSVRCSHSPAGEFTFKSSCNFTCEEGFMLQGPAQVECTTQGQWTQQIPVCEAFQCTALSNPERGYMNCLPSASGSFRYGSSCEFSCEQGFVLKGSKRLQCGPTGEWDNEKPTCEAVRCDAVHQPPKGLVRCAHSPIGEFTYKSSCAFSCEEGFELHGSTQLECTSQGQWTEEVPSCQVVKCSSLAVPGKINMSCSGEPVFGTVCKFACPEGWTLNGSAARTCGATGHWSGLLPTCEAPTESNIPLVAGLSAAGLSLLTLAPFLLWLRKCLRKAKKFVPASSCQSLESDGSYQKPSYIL

CCOP(=O)(OCC)Oc1ccc([N+](=O)[O-])cc1
inactive: [1] | [2] | [3]

C[N+](C)(C)CC(=O)[O-]
inactive: [4]

COc1ccc(CO)cc1
not listed: [2] | [3] | [4] | [16] | [17] | [18]
inactive: all other assays above

Clc1ccc(-c2ccccc2)cc1
active: [4] 55.7 µM
not listed: [2] | [3]
inactive: all other assays above

N#CCNCC#N
inactive: [4]

O=[N+]([O-])c1ccc(Cl)cc1
not listed: [1] | [2] | [3] | [4]
inactive: all other assays above

Cc1cc(C)c(C2=C(OC(=O)CC(C)(C)C)C3(CCCC3)OC2=O)c(C)c1
inactive: [4] | [1] | [2] | [3]

C=CCN(CC=C)C(=O)C(Cl)Cl
not listed: [1] | [4]
inactive: all other assays above
